# Assay results reported in the supplement of paper PMC11732987, “Enantioselective OTUD7B fragment discovery through chemoproteomics screening and high-throughput optimisation” (Communications Chemistry, 2025).
# Values without a mark were called inactive.
# Target: T1, USP36 (UniProt Q9P275)
# T1 sequence (whole entry): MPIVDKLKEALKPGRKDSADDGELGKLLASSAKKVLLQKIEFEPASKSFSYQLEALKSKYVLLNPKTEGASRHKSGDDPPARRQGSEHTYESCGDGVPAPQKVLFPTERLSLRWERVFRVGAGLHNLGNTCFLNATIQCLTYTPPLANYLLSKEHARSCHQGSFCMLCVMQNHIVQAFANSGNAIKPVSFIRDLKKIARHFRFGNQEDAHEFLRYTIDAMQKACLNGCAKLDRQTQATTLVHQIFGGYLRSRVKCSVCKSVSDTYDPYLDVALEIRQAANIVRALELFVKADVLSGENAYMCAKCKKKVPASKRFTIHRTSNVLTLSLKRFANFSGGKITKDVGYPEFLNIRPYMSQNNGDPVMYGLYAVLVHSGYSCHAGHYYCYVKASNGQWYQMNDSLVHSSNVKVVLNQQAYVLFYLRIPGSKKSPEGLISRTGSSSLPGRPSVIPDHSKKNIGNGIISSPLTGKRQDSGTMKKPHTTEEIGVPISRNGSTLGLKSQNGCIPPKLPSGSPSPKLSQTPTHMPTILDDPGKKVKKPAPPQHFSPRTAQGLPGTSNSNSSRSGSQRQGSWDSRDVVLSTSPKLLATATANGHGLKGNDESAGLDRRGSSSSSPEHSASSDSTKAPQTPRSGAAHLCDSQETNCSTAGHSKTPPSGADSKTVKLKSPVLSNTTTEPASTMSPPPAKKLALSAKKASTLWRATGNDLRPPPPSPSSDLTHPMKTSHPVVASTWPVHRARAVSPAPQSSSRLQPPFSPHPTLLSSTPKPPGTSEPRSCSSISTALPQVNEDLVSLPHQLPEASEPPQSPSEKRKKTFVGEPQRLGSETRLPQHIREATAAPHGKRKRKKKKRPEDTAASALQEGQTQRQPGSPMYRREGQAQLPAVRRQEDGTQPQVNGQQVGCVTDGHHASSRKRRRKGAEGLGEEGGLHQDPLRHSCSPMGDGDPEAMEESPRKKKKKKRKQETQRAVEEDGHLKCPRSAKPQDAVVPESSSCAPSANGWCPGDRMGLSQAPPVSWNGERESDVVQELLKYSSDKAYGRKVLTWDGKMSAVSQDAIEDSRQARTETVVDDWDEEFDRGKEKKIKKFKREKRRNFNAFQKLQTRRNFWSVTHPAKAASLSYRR
# Test: log2 ratio of Biotin-Ahx-Ub-VS probe labelling (fragment/DMSO); higher = less target engagement (more negative = stronger competition), active = hit call of the paper (q ≤ 0.05, log2 ratio ≤ -1)
# Conditions: compound concentration: 200 uM; treatment time: 3 h
# In short: (§1)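 HEK293T lysate (495 µg per sample, in Tris/CHAPS/IGEPAL buffer with protease inhibitors) was treated in triplicate with fragment at 200 µM or with DMSO for 3 h. It was then treated with Biotin-Ahx-Ub-VS (0.5 µM final) for 1 h. Labelled DUBs were NeutrAvidin-enriched, digested with LysC and trypsin, and run by diaPASEF LC-MS/MS. Spectronaut label-free quantities were global-median-normalised. Values are average log2 ratios fragment/DMSO by unpaired t-test, using proteins with ≥2 unique peptides.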
row,SMILES,log2 ratio of Biotin-Ahx-Ub-VS probe labelling
1,O=C(CCl)Nc1ccc(F)cc1Cl,0.0206
2,O=C(CCl)Nc1cccc2ncccc12,0.45
3,O=C(CCl)NC(Cn1ccccc1=O)c1ccccc1 (stereo not drawn),0.132
4,Cc1n[nH]c(=O)c2c(NC(=O)CCl)oc(C)c12,0.103
5,Cc1ccc(-c2nnc(C)[nH]2)c(NC(=O)CCl)c1,-0.152
6,Cc1ccc(C)c(Oc2ccc(CNC(=O)CCl)cn2)c1.Cl,-0.158
7,Cc1nc(CN2CCCN(C(=O)CCl)CC2)no1.Cl,-0.0476
8,N#Cc1ccc(CNC(=O)CCl)cc1,0.0698
9,CC(C)n1nccc1NC(=O)CCl,-0.0105
10,CC(NC(=O)CCl)c1ccc2[nH]ncc2c1 (stereo not drawn),-0.00241
11,Cl.O=C(CN1CCN(C(=O)CCl)CC1)Nc1ccc(F)cc1,-0.231
12,CC(NC(=O)CCl)c1cnn(C2CC2)c1 (stereo not drawn),-0.123
13,NC(=O)C(Cc1ccccc1)NC(=O)CCl (stereo not drawn),0.0618
14,O=C(CCl)NC1CCN(C(=O)C2CCCCC2)CC1,-0.0678
15,Cc1cc(Cl)ccc1NC(=O)CCl,-0.182
16,COc1ccc(Cl)cc1NC(=O)CCl,-0.44
17,O=C(CCl)Nc1nnc(CC(F)(F)F)o1,-0.182

row,SMILES,log2 ratio of Biotin-Ahx-Ub-VS probe labelling
1,O=C(CCl)N(C1=CCCCC1)C1CC1,-0.116
2,Cc1ccc(CN(CCO)C(=O)CCl)cc1,-0.00999
3,CC(NC(=O)CCl)c1cccc2ccccc12 (stereo not drawn),-0.062
4,O=C(CCl)N1CCCCC12CCOCC2,-0.239
5,Cl.Cn1ncc2c1CCCC2NC(=O)CCl (stereo not drawn),-0.298
6,COCC[C@@H](NC(=O)CCl)c1ccccc1,-0.11
7,CN(C(=O)CCl)c1nc2ccccc2s1,-0.0441
8,O=C(CCl)N1CCC(C(=O)N2CCCCCC2)CC1,-0.258
9,O=C(CCl)N1CCOC2(CCC2)CC1,-0.163
10,O=C(CCl)NCCC1=CCCCC1,-0.119
11,O=C(CCl)N(C1CCCC1)C1CCS(=O)(=O)C1 (stereo not drawn),-0.298
12,Cc1noc(N2CCN(C(=O)CCl)CC2)n1.Cl,-0.0365
13,COc1ccccc1C(C)NC(=O)CCl (stereo not drawn),-0.00263
14,O=C(CCl)N(Cc1ccsc1)C1CC1,0.266
15,O=C(CCl)N1CCC(S(=O)(=O)c2ccc(F)cc2)CC1,-0.00998
16,Cc1nc(CN2CCN(C(=O)CCl)CC2)cs1,-0.0366
17,O=C(CCl)N1CC2(CCOCC2)C1,-0.243

# Target: T2, USP38 (UniProt Q8NB14)
# T2 sequence (whole entry): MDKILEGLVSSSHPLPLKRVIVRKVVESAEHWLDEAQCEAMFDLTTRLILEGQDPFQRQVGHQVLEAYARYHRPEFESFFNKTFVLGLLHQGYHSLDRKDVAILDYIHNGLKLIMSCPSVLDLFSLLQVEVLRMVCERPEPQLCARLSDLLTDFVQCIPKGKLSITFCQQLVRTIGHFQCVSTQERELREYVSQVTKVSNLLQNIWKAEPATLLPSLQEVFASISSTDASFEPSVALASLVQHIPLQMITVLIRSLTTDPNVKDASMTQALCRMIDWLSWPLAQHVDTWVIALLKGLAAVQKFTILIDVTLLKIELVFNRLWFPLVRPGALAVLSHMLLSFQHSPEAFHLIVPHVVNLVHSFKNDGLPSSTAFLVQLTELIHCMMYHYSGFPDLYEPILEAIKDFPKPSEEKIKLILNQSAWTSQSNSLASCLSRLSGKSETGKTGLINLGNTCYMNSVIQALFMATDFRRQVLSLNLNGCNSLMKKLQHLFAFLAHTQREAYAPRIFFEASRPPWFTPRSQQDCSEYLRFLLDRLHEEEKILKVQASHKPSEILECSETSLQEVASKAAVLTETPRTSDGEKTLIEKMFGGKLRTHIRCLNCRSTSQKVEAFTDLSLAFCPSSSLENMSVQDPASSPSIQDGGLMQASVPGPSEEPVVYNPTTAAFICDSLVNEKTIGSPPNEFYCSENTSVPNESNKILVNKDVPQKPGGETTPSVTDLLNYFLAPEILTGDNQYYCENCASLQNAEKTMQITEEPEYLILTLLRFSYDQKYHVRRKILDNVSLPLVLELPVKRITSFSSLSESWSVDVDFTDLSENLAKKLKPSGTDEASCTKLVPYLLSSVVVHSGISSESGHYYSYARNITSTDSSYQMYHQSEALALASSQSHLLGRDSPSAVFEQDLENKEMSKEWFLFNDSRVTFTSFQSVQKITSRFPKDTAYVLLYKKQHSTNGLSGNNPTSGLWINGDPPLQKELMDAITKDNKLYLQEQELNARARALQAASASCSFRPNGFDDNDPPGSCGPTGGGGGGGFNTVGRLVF
# Test: as above
# Conditions: compound concentration: 200 uM; treatment time: 3 h
# In short: as §1
row,SMILES,log2 ratio of Biotin-Ahx-Ub-VS probe labelling
1,O=C(CCl)Nc1ccc(F)cc1Cl,-0.165
2,O=C(CCl)Nc1cccc2ncccc12,0.13
3,O=C(CCl)NC(Cn1ccccc1=O)c1ccccc1 (stereo not drawn),-0.000312
4,Cc1n[nH]c(=O)c2c(NC(=O)CCl)oc(C)c12,0.0131
5,Cc1ccc(-c2nnc(C)[nH]2)c(NC(=O)CCl)c1,0.151
6,Cc1ccc(C)c(Oc2ccc(CNC(=O)CCl)cn2)c1.Cl,-0.222
7,Cc1nc(CN2CCCN(C(=O)CCl)CC2)no1.Cl,0.0657
8,N#Cc1ccc(CNC(=O)CCl)cc1,-0.0952
9,CC(C)n1nccc1NC(=O)CCl,-0.0818
10,CC(NC(=O)CCl)c1ccc2[nH]ncc2c1 (stereo not drawn),-0.222
11,Cl.O=C(CN1CCN(C(=O)CCl)CC1)Nc1ccc(F)cc1,-0.043
12,CC(NC(=O)CCl)c1cnn(C2CC2)c1 (stereo not drawn),-0.144
13,NC(=O)C(Cc1ccccc1)NC(=O)CCl (stereo not drawn),-0.0263
14,O=C(CCl)NC1CCN(C(=O)C2CCCCC2)CC1,0.166
15,Cc1cc(Cl)ccc1NC(=O)CCl,-0.0702
16,COc1ccc(Cl)cc1NC(=O)CCl,-0.283
17,O=C(CCl)Nc1nnc(CC(F)(F)F)o1,-0.0633

row,SMILES,log2 ratio of Biotin-Ahx-Ub-VS probe labelling
1,O=C(CCl)N(C1=CCCCC1)C1CC1,-0.172
2,Cc1ccc(CN(CCO)C(=O)CCl)cc1,-0.303
3,CC(NC(=O)CCl)c1cccc2ccccc12 (stereo not drawn),0.0489
4,O=C(CCl)N1CCCCC12CCOCC2,-0.4
5,Cl.Cn1ncc2c1CCCC2NC(=O)CCl (stereo not drawn),-0.175
6,COCC[C@@H](NC(=O)CCl)c1ccccc1,0.0786
7,CN(C(=O)CCl)c1nc2ccccc2s1,-0.124
8,O=C(CCl)N1CCC(C(=O)N2CCCCCC2)CC1,-0.135
9,O=C(CCl)N1CCOC2(CCC2)CC1,-0.056
10,O=C(CCl)NCCC1=CCCCC1,-0.0475
11,O=C(CCl)N(C1CCCC1)C1CCS(=O)(=O)C1 (stereo not drawn),-0.0626
12,Cc1noc(N2CCN(C(=O)CCl)CC2)n1.Cl,-0.0491
13,COc1ccccc1C(C)NC(=O)CCl (stereo not drawn),-0.182
14,O=C(CCl)N(Cc1ccsc1)C1CC1,0.00214
15,O=C(CCl)N1CCC(S(=O)(=O)c2ccc(F)cc2)CC1,-0.00588
16,Cc1nc(CN2CCN(C(=O)CCl)CC2)cs1,-0.217
17,O=C(CCl)N1CC2(CCOCC2)C1,0.103
